Conditions in all cases: mRNA level, 48 h; actives raise or lower the signal
Read-out in test [1]: Cytochrome P450 (CYP24A1), CYP24A1 (gene 1591)
Description: LTEA_HepaRG_CYP24A1: Life Technologies and Expression Analysis (LTEA) Assay for Cytochrome P450 (CYP24A1) using HepaRG (AID 2283478). In a few lines:
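qRT-PCR read-out: CYP24A1 transcript levels normalized to three housekeeping genes, bidirectional curve fits against 0.5% DMSO baseline. Human HepaRG cells treated 48 h with chemicals at eight concentrations from 100 uM in half-log steps.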

Read-out in test [2]: Cytochrome P450 (CYP1A2), CYP1A2 (gene 1544)
Put plainly: LTEA_HepaRG_CYP1A2: Life Technologies and Expression Analysis (LTEA) Assay for Cytochrome P450 (CYP1A2) using HepaRG (AID 2283479). In a few lines: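 HepaRG, 48 h exposure, top 100 uM, half-log 8-pt, 0.5% DMSO vehicle, duplicates. Readout: TaqMan qRT-PCR of CYP1A2 mRNA, housekeeping-normalized (ACTB/GAPDH/POLR2A). Gain/loss fit relative to DMSO baseline.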

Read-out in test [3]: cysteine-aspartic acid protease (CASP8), CASP8 (gene 841)
Description: LTEA_HepaRG_CASP8: Life Technologies and Expression Analysis (LTEA) Assay for cysteine-aspartic acid protease (CASP8) using HepaRG (AID 2283480). In a few lines: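 HepaRG, 48 h exposure, duplicate wells; 8 conc, half-log from 100 uM, 0.5% DMSO. Serum-free induction medium. CASP8 mRNA by TaqMan qRT-PCR, norm. ACTB/GAPDH/POLR2A; gain/loss fitted vs DMSO.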

Read-out in test [4]: Cytochrome P450 (CYP2B6), CYP2B6 (gene 1555)
Description: LTEA_HepaRG_CYP2B6: Life Technologies and Expression Analysis (LTEA) Assay for Cytochrome P450 (CYP2B6) using HepaRG (AID 2283481). In a few lines:
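Read-out is CYP2B6 mRNA by TaqMan qRT-PCR, normalized to three housekeeping genes and fitted bidirectionally against 0.5% DMSO baseline. Human HepaRG cells received test chemicals for 48 h, top concentration 100 uM, half-log dilutions.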

Read-out in test [5]: Cytochrome P450 2C19 (Homo sapiens) (UniProt P33261)
Description: LTEA_HepaRG_CYP2C19: Life Technologies and Expression Analysis (LTEA) Assay for CYP2C19 using HepaRG (AID 2283482). A digest of the protocol: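 HepaRG, 48 h chemical exposure, 8-pt half-log series from 100 uM in 0.5% DMSO, duplicates. Readout: CYP2C19 mRNA by TaqMan qRT-PCR, housekeeping-normalized. Bidirectional fit vs DMSO baseline; phenobarbital 1mM as induction control.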

Read-out in a further test: CYP2C8 (gene 1558)
Put plainly: LTEA_HepaRG_CYP2C8: Life Technologies and Expression Analysis (LTEA) Assay for CYP2C8 using HepaRG (AID 2283483). A digest of the protocol:
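CYP2C8 mRNA induction or loss, by qRT-PCR normalized to ACTB/GAPDH/POLR2A, is read in HepaRG cells after 48 h treatment. Concentrations run from 100 uM down in half-log dilutions, with 0.5% DMSO as vehicle and baseline.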

Read-out in a further test: CYP2C9 (gene 1559)
Description: LTEA_HepaRG_CYP2C9: Life Technologies and Expression Analysis (LTEA) Assay for CYP2C9 using HepaRG (AID 2283484). A digest of the protocol: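 Cells plated 48 h, switched to serum-free induction medium, then treated in duplicate for 48 h at eight concentrations (max 100 uM, 0.5% DMSO). RNA then analysed by qRT-PCR for CYP2C9; curves fitted in both directions relative to DMSO.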

Read-out in another test: CYP4A11 (gene 1579)
Put plainly: LTEA_HepaRG_CYP4A11: Life Technologies and Expression Analysis (LTEA) Assay for CYP4A11 using HepaRG (AID 2283486). In a few lines:
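CYP4A11 transcript levels were quantified by TaqMan qRT-PCR after HepaRG human liver cells were treated for 48 hours with test chemicals (top 100 uM, half-log dilutions, 0.5% DMSO). Gain or loss of signal was fitted relative to DMSO.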

Read-out in test [6]: Cytochrome P450 3A4 (Homo sapiens) (UniProt P08684)
Put plainly: LTEA_HepaRG_CYP3A4: Life Technologies and Expression Analysis (LTEA) Assay for CYP3A4 using HepaRG (AID 2283487). A digest of the protocol: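 HepaRG, 48 h exposure, 8-pt CRC from 100 uM (half-log), 0.5% DMSO, duplicates; serum-free induction medium. Readout: CYP3A4 mRNA, qRT-PCR, ACTB/GAPDH/POLR2A normalization. Bidirectional fit vs DMSO.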

Read-out in test [7]: DNA damage-inducible transcript 3 (DDIT3), DDIT3 (gene 1649)
Description: LTEA_HepaRG_DDIT3: Life Technologies and Expression Analysis (LTEA) Assay for DNA damage-inducible transcript 3 (DDIT3) using HepaRG (AID 2283488). In a few lines:
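HepaRG plated 48 h, switched to serum-free induction medium, dosed 48 h (100 uM top, half-log, 8 pts, 0.5% DMSO, n=2); RNA isolated; DDIT3 by qRT-PCR; bidirectional curve fit vs DMSO.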

Read-out in test [8]: Early growth response protein 1 (EGR1) transcription factor, EGR1 (gene 1958)
Put plainly: LTEA_HepaRG_EGR1: Life Technologies and Expression Analysis (LTEA) Assay for Early growth response protein 1 (EGR1) transcription factor using HepaRG (AID 2283490). A digest of the protocol:
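Read-out is EGR1 mRNA level by qRT-PCR, normalized to three housekeeping genes and analysed for gain or loss of signal against 0.5% DMSO. Source cells: human HepaRG, treated 48 h at up to 100 uM in half-log dilutions.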

Read-out in test [9]: Ezrin (EZR), EZR (gene 7430)
Description: LTEA_HepaRG_EZR: Life Technologies and Expression Analysis (LTEA) Assay for Ezrin (EZR) using HepaRG (AID 2283491). In a few lines:
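Read-out is EZR transcript level by qRT-PCR, normalized to three housekeeping genes and fitted bidirectionally against the DMSO control. Human HepaRG cells received test chemicals for 48 h at eight half-log concentrations up to 100 uM in 0.5% DMSO.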

Read-out in test [10]: Cytochrome P450 3A7 (Homo sapiens) (UniProt P24462)
Description: LTEA_HepaRG_CYP3A7: Life Technologies and Expression Analysis (LTEA) Assay for CYP3A7 using HepaRG (AID 2283492). A digest of the protocol: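 CYP3A7 transcript levels were read by TaqMan qRT-PCR on Fluidigm arrays after 48 h chemical exposure of human HepaRG cells, with housekeeping-gene normalisation. Eight half-log concentrations up to 100 uM in 0.5% DMSO were tested in duplicate.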

Read-out in the next test: CYP3A5 (gene 1577)
Description: LTEA_HepaRG_CYP3A5: Life Technologies and Expression Analysis (LTEA) Assay for CYP3A5 using HepaRG (AID 2283493). A digest of the protocol: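 HepaRG plated 48 h, switched to serum-free induction medium, chemicals added 48 h (max 100 uM, half-log, 0.5% DMSO). RNA isolated; CYP3A5 by TaqMan qRT-PCR. Gain/loss vs DMSO.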

Read-out in test [11]: Fatty Acid-Binding Protein 1 (FABP1), FABP1 (gene 2168)
Description: LTEA_HepaRG_FABP1: Life Technologies and Expression Analysis (LTEA) Assay for Fatty Acid-Binding Protein 1 (FABP1) using HepaRG (AID 2283494). In a few lines:
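HepaRG, 48 h post-plating switched to serum-free induction medium, then dosed 48 h (duplicate, 8 pts, ≤100 uM, 0.5% DMSO). RNA → Fluidigm TaqMan qRT-PCR, FABP1 normed to ACTB/GAPDH/POLR2A. Bidirectional curve fit vs DMSO.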

Read-out in test [12]: Cytochrome P450 7A1 (Homo sapiens) (UniProt P22680)
Description: LTEA_HepaRG_CYP7A1: Life Technologies and Expression Analysis (LTEA) Assay for Cytochrome P450 7A1 (CYP7A1) using HepaRG (AID 2283496). In a few lines: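 HepaRG cells plated 48 h, then switched to serum-free induction medium and exposed in duplicate for 48 h to 8-point half-log series from 100 uM in 0.5% DMSO. CYP7A1 mRNA by qRT-PCR (TaqMan), normalized to ACTB/GAPDH/POLR2A; bidirectional fit versus DMSO.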

Read-out in test [13]: Glutathione S-Transferase (GSTA2), GSTA2 (gene 2939)
Description: LTEA_HepaRG_GSTA2: Life Technologies and Expression Analysis (LTEA) Assay for Glutathione S-Transferase (GSTA2) using HepaRG (AID 2283497). A digest of the protocol:
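HepaRG, 48 h dosing, 8-pt half-log CRC from 100 uM, 0.5% DMSO vehicle, n=2; RNA → Fluidigm TaqMan qRT-PCR; GSTA2 vs ACTB/GAPDH/POLR2A; gain/loss fit vs DMSO.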

Read-out in a further test: CYP2E1 (gene 1571)
Description: LTEA_HepaRG_CYP2E1: Life Technologies and Expression Analysis (LTEA) Assay for CYP2E1 using HepaRG (AID 2283485). In a few lines: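 Human liver line HepaRG, plated 48 h, then serum-free induction medium + chemical x 48 h; 8-pt CRC from 100 uM, half-log, 0.5% DMSO, n=2. Readout: CYP2E1 mRNA qRT-PCR vs ACTB/GAPDH/POLR2A; bidirectional fit vs DMSO.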

Read-out in test [14]: Pro-epidermal growth factor (Homo sapiens) (UniProt P01133)
Description: LTEA_HepaRG_EGF: Life Technologies and Expression Analysis (LTEA) Assay for Epidermal growth factor (EGF) using HepaRG (AID 2283489). In a few lines:
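qRT-PCR readout of EGF transcript after 48 h chemical exposure of HepaRG cells; eight concentrations from 100 uM down in half-log steps, duplicate wells, 0.5% DMSO vehicle. Bidirectional curve fitting against DMSO baseline.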

The record followed here is PubChem BioAssay (EPA / NIEHS).

Activity calls are given as the source filed them. How the source made its calls: active means hit-call score of the fitted dose curve at least 0.9, where 1 is the maximum; inactive means score below 0.9.

Sequence of Cytochrome P450 2C19 (Homo sapiens) (P33261 whole entry, looked up): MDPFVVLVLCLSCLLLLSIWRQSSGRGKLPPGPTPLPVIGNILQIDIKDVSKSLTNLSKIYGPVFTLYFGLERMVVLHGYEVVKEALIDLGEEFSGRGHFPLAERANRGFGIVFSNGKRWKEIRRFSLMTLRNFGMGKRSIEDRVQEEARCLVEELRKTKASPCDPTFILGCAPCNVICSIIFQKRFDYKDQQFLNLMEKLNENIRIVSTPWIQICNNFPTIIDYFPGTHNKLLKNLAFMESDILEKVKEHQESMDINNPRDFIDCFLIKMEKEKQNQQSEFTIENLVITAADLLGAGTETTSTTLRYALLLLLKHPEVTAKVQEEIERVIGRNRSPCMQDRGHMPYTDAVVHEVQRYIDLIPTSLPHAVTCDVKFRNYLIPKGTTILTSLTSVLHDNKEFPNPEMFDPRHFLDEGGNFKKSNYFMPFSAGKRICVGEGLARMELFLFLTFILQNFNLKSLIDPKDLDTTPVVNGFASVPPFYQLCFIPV
Sequence of Cytochrome P450 3A7 (Homo sapiens) (P24462 whole entry, looked up): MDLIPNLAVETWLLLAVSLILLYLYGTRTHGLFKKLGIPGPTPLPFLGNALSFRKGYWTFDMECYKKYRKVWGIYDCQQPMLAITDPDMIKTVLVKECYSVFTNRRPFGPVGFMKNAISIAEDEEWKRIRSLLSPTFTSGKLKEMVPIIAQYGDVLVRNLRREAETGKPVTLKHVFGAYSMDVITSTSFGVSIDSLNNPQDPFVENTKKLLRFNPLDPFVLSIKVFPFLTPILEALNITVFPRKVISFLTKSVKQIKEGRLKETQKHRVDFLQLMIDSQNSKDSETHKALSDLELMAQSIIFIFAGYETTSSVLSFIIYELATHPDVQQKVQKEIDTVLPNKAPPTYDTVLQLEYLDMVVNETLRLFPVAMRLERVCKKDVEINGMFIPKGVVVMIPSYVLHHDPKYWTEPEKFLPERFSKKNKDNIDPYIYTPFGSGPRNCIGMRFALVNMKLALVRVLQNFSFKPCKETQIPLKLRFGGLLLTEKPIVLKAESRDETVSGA
Sequence of Cytochrome P450 3A4 (Homo sapiens) (P08684 whole entry, looked up): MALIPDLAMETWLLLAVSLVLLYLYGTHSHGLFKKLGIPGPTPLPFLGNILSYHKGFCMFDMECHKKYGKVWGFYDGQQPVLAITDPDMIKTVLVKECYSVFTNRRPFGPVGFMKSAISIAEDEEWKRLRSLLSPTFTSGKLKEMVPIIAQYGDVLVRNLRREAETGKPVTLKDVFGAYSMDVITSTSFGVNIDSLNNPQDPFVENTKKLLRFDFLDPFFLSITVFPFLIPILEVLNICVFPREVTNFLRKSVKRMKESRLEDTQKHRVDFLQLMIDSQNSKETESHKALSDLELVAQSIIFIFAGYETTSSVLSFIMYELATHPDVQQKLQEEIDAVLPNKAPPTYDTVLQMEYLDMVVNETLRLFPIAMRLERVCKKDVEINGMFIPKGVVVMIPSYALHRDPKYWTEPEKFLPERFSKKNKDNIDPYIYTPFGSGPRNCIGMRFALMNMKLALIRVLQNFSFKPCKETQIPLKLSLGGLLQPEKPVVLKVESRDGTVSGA

On to `O=C(Oc1ccccc1)c1cccc(C(=O)Oc2ccccc2)c1`, for which the compound was classed as inactive (in test [1]; in test [3]; in [5]; with CYP2C8 (gene 1558); with CYP2C9 (gene 1559); in the test with CYP4A11 (gene 1579)). Also, the compound was classed as inactive (in [6]; in test [7]; in [8]; in test [9]; in test [10]; with CYP3A5 (gene 1577)). Also, the call in [11], in test [12] and in test [13] was inactive. Also, the AC50 (as a rule, the concentration giving half of the maximal activity seen) was 52.2 µM (active) in test [2] and 15.9 µM (active) in [4].
Consider `CCN(CC)CCOc1ccc(C(=C(Cl)c2ccccc2)c2ccccc2)cc1`, for which the compound was called inactive (in test [1]; in test [2]; in test [3]; in [5]; with CYP2C8 (gene 1558); in test [6]). The call (in test [14]; in [10]; with CYP3A5 (gene 1577); in test [11]) was inactive. For the same compound, the AC50 in [4] was 3.32 µM (active); with CYP2C9 (gene 1559), 80.9 µM (active); in the test with CYP2E1 (gene 1571), 14.6 µM (active); in [7], 42 µM (active); in test [8] it was 81.3 µM (active); in test [9], 67.8 µM (active). The AC50 is 13.3 µM (active) in test [12] and 78.6 µM (active) in [13].
As for `CCCCc1nc2cccnc2n1Cc1ccc(-c2ccccc2-c2nnn[nH]2)cc1`, the outcome (in test [1]; in test [2]; in test [3]; in test [5]; with CYP2C8 (gene 1558); with CYP2C9 (gene 1559)) was inactive. Further, the compound was called inactive (in [7]; in [8]; in test [9]; with CYP3A5 (gene 1577); in test [13]). Further, the AC50 in test [4] is 10.4 µM (active); with CYP2E1 (gene 1571), 28.6 µM (active); in test [6] it was 16 µM (active); in [10], 13.7 µM (active); in [12] it was 26.6 µM (active).
On to `COc1ccc(C(=O)Nc2nc3ccccc3c(NCc3ccccc3)c2C#N)cc1`, for which the concentration at half-maximal activity (AC50) in test [1] is 0.00721 µM (active); in test [2], 3 µM (active); in [5], 22.1 µM (active); in the test with CYP2C8 (gene 1558) it was 16.7 µM (active); with CYP2C9 (gene 1559) it was 16.3 µM (active); with CYP4A11 (gene 1579), 28.3 µM (active). Also, the AC50 in test [8] was 21.7 µM (active); in test [10], 14.3 µM (active); with CYP3A5 (gene 1577), 2.67 µM (active); in [11], 18 µM (active); in [12] it was 17.8 µM (active); in test [13] it was 20.5 µM (active). Moreover, the compound was classed as inactive in test [3], in test [4], in [6], in test [7], in test [14] and in [9].
